{"source": "paper PMC12864922", "about": "“TDP-43 directly inhibits mRNA accumulation in neurites through modulation of mRNA stability”", "binders": {"B1": {"name": "ENSMUSG00000004113.216|Cacna1b (ssRNA)", "RNA": "GGGAGUUCUACAGUCCGACGAUCGCUUCGAUAUCCGCAUGCUAGUCUUAGGGACAUUGACAGUGUCCAUCAGCAUGUCAGAGAAGCAGCUGUAGUGCCCGUGUUUCUCCCUGAGUCAUGGGUUCUGAAGAAGCCAGAGCGGCACAAUGCGUGCUUGCAUGAGGCACUUUCAGCCUUUUUAAAUCUGACUCUCAGGGAUGGGAUGCCUGCCAAGUAGGGUGUAAUCUCUGUUGUGUUUUUAAAACAACAACAACAAAAUAAAACAAAAAAAAAAAACCUAGUAUUCACUGGAUGCUGAAGAGUGCUCUUGCGGUCGCACUAGUGUGGAAUUCUCGGGUGUCAAGG"}, "B2": {"name": "ENSMUSG00000035279.61|Ssc5d|92:97;148:152;163:167 (ssRNA)", "RNA": "GGGAGUUCUACAGUCCGACGAUCGCUUCGAUAUCCGCAUGCUAUAAAGAGGCUAGCAGAGGUGGCCUGGCCCCCCAGCACUCCUGUGCCCAUGACCACCACCACAGAGGAGGAGGAGAGGCCUCUGAGGGGAGAACACACACCCACUCUGAAAUUCACGGUGCUUAAGAUACUCUUAAACAAAAGCCAACCAUACUACAAUCGAACACACGGUGUUGUUACUGGGGAGCAGGGGCUCUGGAGGGACAGAAUUACAAUGCUGAUCCUAACUUGUCAAUGCCAUCUGUGAUGGCGUUGGAGAUCACUCUUGCGGUCGCACUAGUGUGGAAUUCUCGGGUGUCAAGG"}, "B3": {"name": "ENSMUSG00000031028.6|Tub (ssRNA)", "RNA": "GGGAGUUCUACAGUCCGACGAUCGCUUCGAUAUCCGCAUGCUAUAGCAGAAGAUGUGUUCACCAUGGAUUACAACUACCCACUGUGUGCACUGCAGGCCUUUGCCAUUGCUCUGUCCAGCUUUGACAGCAAGCUGGCCUGCGAGUAGAGGCCCCCCACUGCCUUUAGGUGGCCCAGUCCGGAGUGGAGCUUGCCUGCCUGCCAAGACAGCCCUGCCUACCCUCUGUUCAUAGGCCCUCUAUGGGCUUUCUGGCCUUACCAACCAGAGACUGGCUGCUCUGCCUCUGCUGCUGAAGCAGGGGGGCUCUUGCGGUCGCACUAGUGUGGAAUUCUCGGGUGUCAAGG"}, "B4": {"name": "ENSMUSG00000058297.454|Spock2 (ssRNA)", "RNA": "GGGAGUUCUACAGUCCGACGAUCGCUUCGAUAUCCGCAUGCUAUCAGGAGCAAGGUCACACAGGUCAGAUUAUUGUCGGUCCUGCGGGCCUCAUCCUUGAAUAAGCUGCCUGCCCAGUUCCUCCAUCCGUGUUCCUGCCUGCUCCCGUUCCCUUGUUGCGGGCAGGAGAGGUAGGGCUGUGUUGGAAAGAGUUCAACCAAAUUACGGCAGCACCACAUCUUGCCGAGCCCUGGAGCUGCCCUACUAAGAGCCUCCUUAGCCCUGGGUGCUGGGAAGGAUGGUGUACGUUGGGGAAGUUUGAGGCUCUUGCGGUCGCACUAGUGUGGAAUUCUCGGGUGUCAAGG"}, "B5": {"name": "ENSMUSG00000090935.743|Synj2bp (ssRNA)", "RNA": "GGGAGUUCUACAGUCCGACGAUCGCUUCGAUAUCCGCAUGCUAAAUACUCCUGGGUAAAAUUUGUAUUAGAAUGGAAAAAAAAAUGAGGGUCAGAAAGGUGAGCUAACUUCAAGUUAGAUACUCCCCUCUAUUUUGGUCUCAAAUUUGUUUUAGUGUGUCCACAACAUGAAAACAUACAAAAACUAUAUUUUAAAAAUCAGUUUACUUUCAUCUUUUCUCUUUAGGCUUUCAAUAAAGACCAGAAGGACUGAUAGACAGCUAGAGAGGAUCGUGUAGGCAUCCAGAUUAGAAUGGAAGAAUCCCUCUUGCGGUCGCACUAGUGUGGAAUUCUCGGGUGUCAAGG"}, "B6": {"name": "ENSMUSG00000022095.31|Fam160b2|161:165 (ssRNA)", "RNA": "GGGAGUUCUACAGUCCGACGAUCGCUUCGAUAUCCGCAUGCUACUCUGUCCUCCAUGCCGGGGACUUCAGCUGCAGGACACCUCACCUGUUGACCCCACGAGCUGAGGUUUCAAGGAGGUGCUGGCUCCUAAGGCAGUGGUAUUCUUGGAGCCUUUUAGAGGAGCUAGAGGAUGGCCAGUGAGCGCCUAGAUGCUGCCCUGCAACACAUGCGUGACUAUCUCUGCUAUAUUGUGACCAGGGCCACAACAUGAGACAACUCCAGGGGCCAGGGAGAUGAACUGCUGUCUUUGAGGCUGGCUAAACUCUUGCGGUCGCACUAGUGUGGAAUUCUCGGGUGUCAAGG"}, "B7": {"name": "ENSMUSG00000042529.39|Kcnj12 (ssRNA)", "RNA": "GGGAGUUCUACAGUCCGACGAUCGCUUCGAUAUCCGCAUGCUAGUUUUUUCGCAGUAGCUUGGGAAAGUUGGCGGGAGCGUGGAUGGCCAAAAUGACUGGCUCACGGCCUCGGAGGCUGAUGUAUACCCAUGGGCAAGGAGGUGACUUCUUGGGGUAGGGUUGCUCAGGAGUUAGGGACUCUGCUGGAGGCCUUAGGUGCAGGUCCCAGCCCCGGUGGGAGGAGGCUGUGUAUGUACACUUCAUUGGUUUUUAACUUGGGCAAGACUGUUUACAAACAAAAACAAACAAACAAACAAUCAAAACUCUUGCGGUCGCACUAGUGUGGAAUUCUCGGGUGUCAAGG"}, "B8": {"name": "ENSMUSG00000061578.1493|Ksr2 (ssRNA)", "RNA": "GGGAGUUCUACAGUCCGACGAUCGCUUCGAUAUCCGCAUGCUAUGGAUGAAUGGAUGGAUAGGUUGGUAGGUUAAUGUAUUCGUGGAUGGGUGAAUGGAUGGAUGGAUAGAUAGAUGGGAAGGUGGAUGGACAGAUGGAUGGAUGGAUAGAUAGAUGGACAGGUGGUUGGUGGAUAAAUGAGUGAAUGAUUAUGUUGAUAGAUAUGUGGGUAGGCUGAAUGGGUGAAUGGAUAGAUCGAUGACUGGAUGGAGGGUGGGUGACUGUAUAGGCAGGUGGGUAGGUAGCUGGAUGGGUGGGCGUAUCUCUUGCGGUCGCACUAGUGUGGAAUUCUCGGGUGUCAAGG"}, "B9": {"name": "ENSMUSG00000061578.1490|Ksr2 (ssRNA)", "RNA": "GGGAGUUCUACAGUCCGACGAUCGCUUCGAUAUCCGCAUGCUAGGUAGAAGGGUGAGUGGGUGGAUGAAUGGAUGGAUAGGUUGGUAGGUUAAUGUAUUCGUGGAUGGGUGAAUGGAUGGAUGGAUAGAUAGAUGGGAAGGUGGAUGGACAGAUGGAUGGAUGGAUAGAUAGAUGGACAGGUGGUUGGUGGAUAAAUGAGUGAAUGAUUAUGUUGAUAGAUAUGUGGGUAGGCUGAAUGGGUGAAUGGAUAGAUCGAUGACUGGAUGGAGGGUGGGUGACUGUAUAGGCAGGUGGGUAGGUAGCUCUUGCGGUCGCACUAGUGUGGAAUUCUCGGGUGUCAAGG"}, "B10": {"name": "ENSMUSG00000061578.1494|Ksr2 (ssRNA)", "RNA": "GGGAGUUCUACAGUCCGACGAUCGCUUCGAUAUCCGCAUGCUAAAUGGAUGGAUAGGUUGGUAGGUUAAUGUAUUCGUGGAUGGGUGAAUGGAUGGAUGGAUAGAUAGAUGGGAAGGUGGAUGGACAGAUGGAUGGAUGGAUAGAUAGAUGGACAGGUGGUUGGUGGAUAAAUGAGUGAAUGAUUAUGUUGAUAGAUAUGUGGGUAGGCUGAAUGGGUGAAUGGAUAGAUCGAUGACUGGAUGGAGGGUGGGUGACUGUAUAGGCAGGUGGGUAGGUAGCUGGAUGGGUGGGCGUAUAGAAAGCUCUUGCGGUCGCACUAGUGUGGAAUUCUCGGGUGUCAAGG"}, "B11": {"name": "ENSMUSG00000061578.1489|Ksr2 (ssRNA)", "RNA": "GGGAGUUCUACAGUCCGACGAUCGCUUCGAUAUCCGCAUGCUAUAUGUGGGUAGAAGGGUGAGUGGGUGGAUGAAUGGAUGGAUAGGUUGGUAGGUUAAUGUAUUCGUGGAUGGGUGAAUGGAUGGAUGGAUAGAUAGAUGGGAAGGUGGAUGGACAGAUGGAUGGAUGGAUAGAUAGAUGGACAGGUGGUUGGUGGAUAAAUGAGUGAAUGAUUAUGUUGAUAGAUAUGUGGGUAGGCUGAAUGGGUGAAUGGAUAGAUCGAUGACUGGAUGGAGGGUGGGUGACUGUAUAGGCAGGUGGGUCUCUUGCGGUCGCACUAGUGUGGAAUUCUCGGGUGUCAAGG"}, "B12": {"name": "ENSMUSG00000061578.1488|Ksr2 (ssRNA)", "RNA": "GGGAGUUCUACAGUCCGACGAUCGCUUCGAUAUCCGCAUGCUAAAUGAAUAUGUGGGUAGAAGGGUGAGUGGGUGGAUGAAUGGAUGGAUAGGUUGGUAGGUUAAUGUAUUCGUGGAUGGGUGAAUGGAUGGAUGGAUAGAUAGAUGGGAAGGUGGAUGGACAGAUGGAUGGAUGGAUAGAUAGAUGGACAGGUGGUUGGUGGAUAAAUGAGUGAAUGAUUAUGUUGAUAGAUAUGUGGGUAGGCUGAAUGGGUGAAUGGAUAGAUCGAUGACUGGAUGGAGGGUGGGUGACUGUAUAGGCAGCUCUUGCGGUCGCACUAGUGUGGAAUUCUCGGGUGUCAAGG"}, "B13": {"name": "ENSMUSG00000061578.1492|Ksr2 (ssRNA)", "RNA": "GGGAGUUCUACAGUCCGACGAUCGCUUCGAUAUCCGCAUGCUAAGUGGGUGGAUGAAUGGAUGGAUAGGUUGGUAGGUUAAUGUAUUCGUGGAUGGGUGAAUGGAUGGAUGGAUAGAUAGAUGGGAAGGUGGAUGGACAGAUGGAUGGAUGGAUAGAUAGAUGGACAGGUGGUUGGUGGAUAAAUGAGUGAAUGAUUAUGUUGAUAGAUAUGUGGGUAGGCUGAAUGGGUGAAUGGAUAGAUCGAUGACUGGAUGGAGGGUGGGUGACUGUAUAGGCAGGUGGGUAGGUAGCUGGAUGGGUGGCUCUUGCGGUCGCACUAGUGUGGAAUUCUCGGGUGUCAAGG"}}, "note": "The full ranking holds about 9,900 sequences; the median of “r (bound/input frequency ratio)” is about 0.7, and the highest 2% start at about 6.5. What follows is part of a selection rich in the highest values, with near analogues and random picks from the rest.", "data": [{"biological_target": "TDP-43 (Homo sapiens, UniProt Q13148 1-414)", "sequence (Q13148 whole entry)": "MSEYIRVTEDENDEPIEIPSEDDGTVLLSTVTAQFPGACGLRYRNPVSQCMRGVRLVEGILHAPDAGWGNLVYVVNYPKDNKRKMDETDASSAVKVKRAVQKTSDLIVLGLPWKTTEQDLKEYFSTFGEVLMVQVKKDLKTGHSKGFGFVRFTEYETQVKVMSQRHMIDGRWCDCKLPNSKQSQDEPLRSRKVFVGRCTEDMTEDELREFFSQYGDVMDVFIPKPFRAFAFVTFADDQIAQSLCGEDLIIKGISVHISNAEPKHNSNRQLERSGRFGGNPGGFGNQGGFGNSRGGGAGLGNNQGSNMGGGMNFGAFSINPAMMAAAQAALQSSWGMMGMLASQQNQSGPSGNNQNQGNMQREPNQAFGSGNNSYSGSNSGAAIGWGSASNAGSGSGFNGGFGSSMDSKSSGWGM", "assay": "RNA Bind-n-Seq with designed 260-mer pool; 25 mM Tris-HCl, 150 mM KCl, 3 mM MgCl2, BSA (printed 500 mg/mL), 20 units/mL SUPERase IN; pH not stated; 500 nM RNA pool, 1 h, 4 C; TDP-43 5, 50, 500 nM; high values mean tight binding", "settings": "protein: recombinant; tags: SBP (GST cleaved off with PreScission; pGEX-GST-SBP)", "how_it_was_run": "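In 25 mM Tris-HCl, 150 mM KCl, 3 mM MgCl2, BSA and SUPERase IN, 500 nM of an in vitro-transcribed 260-nt 3′ UTR oligo pool was incubated for 1 h at 4 °C with SBP-tagged TDP-43 (5, 50 or 500 nM) captured on streptavidin beads. RNA remaining after washes was biotin-eluted, reverse transcribed, PCR-amplified and sequenced. Binding, R, is the bound-sample abundance of each oligo, normalized to mapped reads, divided by its abundance in input. Each duplicate used a separate, independent protein batch.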", "values": [{"binder": "B1", "binding signal": "1.66 R (bound/input frequency ratio)"}, {"binder": "B2", "binding signal": "0.434 R (bound/input frequency ratio)"}, {"binder": "B3", "binding signal": "0.331 R (bound/input frequency ratio)"}, {"binder": "B4", "binding signal": "0.419 R (bound/input frequency ratio)"}, {"binder": "B5", "binding signal": "0.123 R (bound/input frequency ratio)"}, {"binder": "B6", "binding signal": "0.326 R (bound/input frequency ratio)"}, {"binder": "B7", "binding signal": "1.88 R (bound/input frequency ratio)"}, {"binder": "B8", "binding signal": "4.33 R (bound/input frequency ratio)"}, {"binder": "B9", "binding signal": "11.2 R (bound/input frequency ratio)"}, {"binder": "B10", "binding signal": "5.89 R (bound/input frequency ratio)"}, {"binder": "B11", "binding signal": "5.83 R (bound/input frequency ratio)"}, {"binder": "B12", "binding signal": "5.5 R (bound/input frequency ratio)"}, {"binder": "B13", "binding signal": "7.07 R (bound/input frequency ratio)"}]}]}
